For 8 compounds, Potency results are on record in PubChem BioAssay (Tox21).

The structures appear in SMILES notation. Several values for one entry are separate records, joined by “and”; a condition that tells them apart may be missing. Identical values can stand only once. Unmarked numbers belong to inactive results. Records with an inconclusive call do not appear. Activity calls are given as the source filed them. Unless noted, calls follow the shape of the full dose curve.

The nature of test [1]: Nuclear factor erythroid 2-related factor 2/antioxidant responsive element (Nrf2/ARE) small molecule agonists: qHTS cell viability counter screen in human keratinocytes (AID 1919968; active = well fitted curve in the direction sought with a large enough effect in the repeat runs; an effect the other way counts as inactive or inconclusive; also: nearly all actives have a fitted effect of over 55% in size; also: potency is read from the fitted curve at half-maximal effect). Put shortly:
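KeratinoSens cells (HaCaT keratinocytes stably carrying an ARE-luciferase reporter) were seeded at 1,500 cells/well and rested 5 h at 37 C/5% CO2. They were then exposed to compounds in DMSO for 23 h. Viability was read by CellTiter-Fluor fluorescence after 1 h.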
In general terms: Quantitative high-throughput screening tests each substance at several concentrations.

Test [2] can be described thus: Nuclear factor erythroid 2-related factor 2/antioxidant responsive element (Nrf2/ARE) small molecule agonists: luciferase reporter gene qHTS assay in human keratinocytes (AID 1919969; also: nearly all actives have a fitted effect of over 35% in size; also: potency is read from the fitted curve at half-maximal effect). (Reporter assays use an easily measured gene product as a stand-in for the process of interest.)
Test [3] addresses Gonadotropin-releasing hormone receptor (Homo sapiens) (UniProt P30968). Description: Human gonadotropin-releasing hormone receptor (GnRHR) small molecule agonists, calcium flux assay in GnRHR-HEK293 cells (AID 1920063). Also: nearly all actives have a fitted effect of over 35% in size. Also: potency is read from the fitted curve at half-maximal effect. In outline: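 HEK293 cells stably expressing human GnRHR were plated 18 h at 37 °C, loaded with calcium dye 1 h at 37 °C, then given compound in agonist mode; fluorescence (Ex/Em 480/540) read kinetically for 3 min at 1 s intervals.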
(In general: Calcium assays in cells follow changes in intracellular calcium, usually with a dye or a luminescent sensor.)

The target of test [4] is KiSS-1 receptor (Homo sapiens) (UniProt Q969F8). As to the kind of experiment: Human kisspeptin (KISS1R) small molecule agonists, calcium flux assay in KISS1R-HEK293 cells (AID 1920064; active = well fitted curve in the direction sought with a large enough effect in the repeat runs; an effect the other way counts as inactive or inconclusive). Put shortly:
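HEK293 cells stably expressing human KISS1R were plated 18 h at 37 °C, loaded with calcium dye for 1 h at 37 °C, then given compound by pin tool. Fluorescence (Ex/Em 480/540) was read kinetically for 3 min.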

The nature of test [5]: G protein-coupled receptor (GPCR) small molecule agonists, calcium flux assay: HEK293 wild type cell line counter screen (AID 1920065). Put shortly:
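Cells were plated and cultured 18 h at 37 C/5% CO2, then loaded with calcium dye for 1 h at 37 C. Compounds in DMSO were pin-transferred in agonist mode, and fluorescence (Ex/Em 480/540) was read kinetically for 3 min at 1 s intervals.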

Test [6] is described as follows: p53 small molecule agonists, cell-based qHTS assay with rat liver microsomes (AID 1963578). In outline: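 Read-out is beta-lactamase reporter fluorescence (LiveBLAzer, 2 h, room temperature, dark) in p53RE-bla cells treated 16 h at 37 C with compound, rat liver microsomes and NADPH, both 0.5 mg/mL final.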
The nature of test [7]: p53 small molecule agonists, cell-based qHTS assay with human liver microsomes: qHTS cell viability counter screen (AID 1963579). Also: nearly all actives have a fitted effect of over 45% in size. In outline: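 Cells carrying the p53 response-element beta-lactamase reporter are treated for 16 h at 37 C with test compounds in the presence of human liver microsomes and NADPH (both 0.5 mg/mL final); ATP-based CellTiter-Glo luminescence then reports viability.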

Test [8] is described as follows: p53 small molecule agonists, cell-based qHTS assay with rat liver microsomes: qHTS cell viability counter screen (AID 1963580). Also: nearly all actives have a fitted effect of over 45% in size. Put shortly:
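Viability is assessed in parallel with the p53 reporter read: HCT-116 p53RE-bla cells receive compounds plus rat microsomes and NADPH (0.5 mg/mL final apiece), incubate 16 h at 37 C, and then CellTiter-Glo luminescence is recorded.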

A short description of test [9]: p53 small molecule agonists, cell-based qHTS assay: qHTS cell viability counter screen (AID 1963581). Also: nearly all actives have a fitted effect of over 45% in size. In outline: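 p53RE-bla HCT-116 cells were exposed to compounds for 16 h at 37 C; after the beta-lactamase FRET read in the same wells, CellTiter-Glo was added and luminescence (intracellular ATP) read after 30 min at room temperature.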
Test [10] can be described thus: p53 small molecule agonists, cell-based qHTS assay (AID 1963582; active = well fitted activation curve with a large enough effect in the signal ratio in the repeat runs, not every such curve was filed as active; the % refers to the signal ratio). In outline:
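p53RE-bla beta-lactamase reporter cells rested 5 h at 37 C/5% CO2, then received compounds in DMSO by pin transfer and were incubated 16 h at 37 C. LiveBLAzer B/G FRET substrate was loaded for 2 h at room temperature before fluorescence reading.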

The target of test [11] is 5-hydroxytryptamine receptor 2A (Homo sapiens) (UniProt P28223). Description: 5-hydroxytryptamine receptor 2A (HTR2A) small molecule antagonists, cell-based qHTS assay (AID 1963586). Also: nearly all actives have a fitted effect of over 45% in size. Put shortly:
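Antagonist-mode intracellular calcium assay: DOI (4 nM) added after 5 min compound pre-incubation at room temperature to dye-loaded HTR2A-CHO cells. Fluorescence followed for 3 min, sampled every second.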

For test [12] the target is unchanged. As to the kind of experiment: 5-hydroxytryptamine receptor 2A (HTR2A) small molecule agonists, cell-based qHTS assay (AID 1963587). Also: nearly all actives have a fitted effect of over 30% in size. In outline: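 CHO cells stably expressing human HTR2A, plated 18 h, loaded with calcium dye 1 h at 37 C. Agonist mode: compounds added and intracellular calcium fluorescence recorded kinetically for 2 min at 1 sec intervals.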

Test [13] deals with Muscarinic acetylcholine receptor M1 (Homo sapiens) (UniProt P11229). Description: Cholinergic receptor muscarinic 1 (CHRM1) small molecule antagonists, cell-based qHTS assay (AID 1963588). Also: nearly all actives have a fitted effect of over 40% in size. In outline:
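CHRM1-CHO calcium-flux assay, antagonist mode. Cells were seeded 18 h, dye-loaded 1 h at 37 C and given compound for 5 min at RT, then acetylcholine was added at 50nM. FDSS fluorescence was read 3 min; 15 concentrations, three runs.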

For test [14] the target is unchanged. Description: Cholinergic receptor muscarinic 1 (CHRM1) small molecule agonists, cell-based qHTS assay (AID 1963589). Also: nearly all actives have a fitted effect of over 35% in size. In outline: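 CHO cells stably expressing human CHRM1, seeded 18 h at 37 C/5% CO2, dye-loaded 1 h at 37 C, then given compound in agonist mode; intracellular calcium fluorescence read kinetically at 1 s intervals. Fifteen concentrations, three independent runs.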

The nature of test [15]: cAMP Responsive Elements (CRE) small molecule agonists, cell-based qHTS assay (AID 1963590). Put shortly: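 CRE-bla HEK 293T cells in DMEM with 10% dialyzed FBS, NEAA, pyruvate and 25 mM HEPES were plated 18 h at 37 C/5% CO2, then exposed to compounds in DMSO for 3 h before LiveBLAzer B/G FRET substrate addition.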
Test [16] deals with Beta-2 adrenergic receptor (Homo sapiens) (UniProt P07550). Description: Adrenergic beta2 receptor (ADRB2) small molecule antagonists, cell-based qHTS assay (AID 1963592). Also: series mostly up to about 92 µM; nearly all actives have a fitted effect of over 50% in size. Put shortly:
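Cells (CHO, stable ADRB2 overexpression) incubated 18-20hr at 37C; compounds added from DMSO; agonist mix (1nM isoproterenol, 100uM IBMX, 25uM Ro-20-1724) added; 0.5hr RT; d2-cAMP and anti-cAMP-cryptate added; 1hr RT; 665/615 nm read.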

For test [17] the target is unchanged. As to the kind of experiment: Adrenergic beta2 receptor (ADRB2) small molecule agonists, cell-based qHTS assay (AID 1963593).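 Also: CHO cells stably overexpressing human ADRB2.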 Put shortly:
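CHO cells stably over-expressing ADRB2 were plated overnight at 37C, then dosed with compounds plus a stimulation mix containing 100uM IBMX and 25uM Ro-20-1724 for 0.5hr at room temperature. cAMP was measured by HTRF competition, 1hr.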

Test [18] concerns the target D(2) dopamine receptor (Homo sapiens) (UniProt P14416). As to the kind of experiment: Dopamine D2 receptor (DRD2) small molecule agonists, cell-based qHTS assay (AID 1963594). Also: nearly all actives have a fitted effect of over 35% in size. In outline:
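HEK293 cells stably expressing human DRD2, pre-treated with PDE inhibitor Ro20-1724 (0.1 mM final) and compound 10 min at room temperature, then stimulated with NKH477 (200nM […]) for 30 min. cAMP read by HTRF (665/620 nm).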

For test [19] the target is unchanged. Description: Dopamine D2 receptor (DRD2) small molecule antagonists, cell-based qHTS assay (AID 1963595; active = well fitted inhibition curve with a large enough effect in the signal ratio in the repeat runs, with a control signal flat; the % refers to the signal ratio). Put shortly: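 Antagonism was scored as restored cAMP in HEK293-DRD2 cells. These cells were stimulated with 200 nM NKH477 and 12 nM quinpirole for 30 min at room temperature, in the presence of 0.1 mM Ro20-1724.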
Test [20] can be described thus: cAMP Responsive Elements (CRE) small molecule antagonists, cell-based qHTS assay (AID 1963591; active = well fitted inhibition curve with a large enough effect in the signal ratio in the repeat runs, not every such curve was filed as active; the % refers to the signal ratio). In outline: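 CRE-bla HEK293T cells were plated 18 h at 37 °C/5% CO2, pinned with compound in DMSO, then stimulated with NKH477 at 0.25 uM final for 3 h. LiveBLAzer B/G FRET substrate was added and plates incubated 2 h at room temperature.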

Muscarinic acetylcholine receptor M1 (Homo sapiens), sequence (P11229 whole entry, looked up): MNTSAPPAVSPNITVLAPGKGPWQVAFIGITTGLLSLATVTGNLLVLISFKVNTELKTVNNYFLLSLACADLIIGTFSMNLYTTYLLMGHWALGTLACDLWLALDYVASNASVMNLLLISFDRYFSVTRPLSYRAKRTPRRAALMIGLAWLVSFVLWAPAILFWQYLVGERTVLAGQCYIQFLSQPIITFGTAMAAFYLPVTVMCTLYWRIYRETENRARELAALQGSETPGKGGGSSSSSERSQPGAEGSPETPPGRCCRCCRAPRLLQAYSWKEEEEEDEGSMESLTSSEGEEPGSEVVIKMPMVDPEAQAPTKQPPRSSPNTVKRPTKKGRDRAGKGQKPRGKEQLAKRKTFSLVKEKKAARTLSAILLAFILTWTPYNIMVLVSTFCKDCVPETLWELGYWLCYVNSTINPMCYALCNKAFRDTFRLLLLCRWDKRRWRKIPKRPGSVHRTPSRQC
Beta-2 adrenergic receptor (Homo sapiens), sequence (P07550 whole entry, looked up): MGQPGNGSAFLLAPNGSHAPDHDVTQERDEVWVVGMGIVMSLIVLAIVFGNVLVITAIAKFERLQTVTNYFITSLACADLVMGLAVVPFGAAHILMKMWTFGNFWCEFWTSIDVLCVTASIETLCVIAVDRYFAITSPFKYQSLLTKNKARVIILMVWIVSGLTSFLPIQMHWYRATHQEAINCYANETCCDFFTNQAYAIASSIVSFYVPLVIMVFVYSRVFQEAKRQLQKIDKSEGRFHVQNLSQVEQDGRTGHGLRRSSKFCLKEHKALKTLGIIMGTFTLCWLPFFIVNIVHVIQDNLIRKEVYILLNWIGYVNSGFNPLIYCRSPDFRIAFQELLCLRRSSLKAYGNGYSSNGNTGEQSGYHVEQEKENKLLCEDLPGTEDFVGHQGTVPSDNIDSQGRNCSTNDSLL
Gonadotropin-releasing hormone receptor (Homo sapiens), sequence (P30968 whole entry, looked up): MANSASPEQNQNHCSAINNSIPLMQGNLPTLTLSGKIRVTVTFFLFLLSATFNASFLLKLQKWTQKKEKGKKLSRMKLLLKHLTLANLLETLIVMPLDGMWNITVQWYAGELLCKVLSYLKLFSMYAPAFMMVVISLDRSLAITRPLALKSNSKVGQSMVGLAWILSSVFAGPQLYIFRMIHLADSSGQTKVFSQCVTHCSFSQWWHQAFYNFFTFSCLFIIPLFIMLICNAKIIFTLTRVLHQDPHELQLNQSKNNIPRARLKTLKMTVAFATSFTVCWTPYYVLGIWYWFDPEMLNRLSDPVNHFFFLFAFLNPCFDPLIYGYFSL
5-hydroxytryptamine receptor 2A (Homo sapiens), sequence (P28223 whole entry, looked up): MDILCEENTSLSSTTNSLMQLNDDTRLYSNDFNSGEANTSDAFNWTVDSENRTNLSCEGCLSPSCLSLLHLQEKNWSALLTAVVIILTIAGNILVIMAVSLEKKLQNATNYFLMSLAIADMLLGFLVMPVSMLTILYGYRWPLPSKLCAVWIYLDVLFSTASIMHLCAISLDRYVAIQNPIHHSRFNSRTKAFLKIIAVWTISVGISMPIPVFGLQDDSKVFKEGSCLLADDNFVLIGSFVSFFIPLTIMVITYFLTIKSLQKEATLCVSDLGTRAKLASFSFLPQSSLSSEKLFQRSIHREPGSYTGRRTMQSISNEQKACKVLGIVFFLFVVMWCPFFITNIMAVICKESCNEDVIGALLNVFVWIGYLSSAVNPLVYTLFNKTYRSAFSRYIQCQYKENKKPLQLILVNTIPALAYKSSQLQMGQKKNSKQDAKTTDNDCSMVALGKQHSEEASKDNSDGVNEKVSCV
D(2) dopamine receptor (Homo sapiens), sequence (P14416 whole entry, looked up): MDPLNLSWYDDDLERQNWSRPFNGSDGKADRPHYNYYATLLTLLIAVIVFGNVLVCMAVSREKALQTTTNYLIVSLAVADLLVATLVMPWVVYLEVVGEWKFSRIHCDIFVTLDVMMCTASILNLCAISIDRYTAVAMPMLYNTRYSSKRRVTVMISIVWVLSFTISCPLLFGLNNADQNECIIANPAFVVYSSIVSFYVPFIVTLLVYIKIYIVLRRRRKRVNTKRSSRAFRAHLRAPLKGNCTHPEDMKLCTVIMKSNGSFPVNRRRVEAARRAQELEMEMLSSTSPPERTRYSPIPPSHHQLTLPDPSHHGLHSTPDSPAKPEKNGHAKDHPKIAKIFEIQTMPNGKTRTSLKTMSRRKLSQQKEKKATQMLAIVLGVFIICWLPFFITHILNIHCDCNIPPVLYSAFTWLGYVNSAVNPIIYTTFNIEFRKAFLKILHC
KiSS-1 receptor (Homo sapiens), sequence (Q969F8 whole entry, looked up): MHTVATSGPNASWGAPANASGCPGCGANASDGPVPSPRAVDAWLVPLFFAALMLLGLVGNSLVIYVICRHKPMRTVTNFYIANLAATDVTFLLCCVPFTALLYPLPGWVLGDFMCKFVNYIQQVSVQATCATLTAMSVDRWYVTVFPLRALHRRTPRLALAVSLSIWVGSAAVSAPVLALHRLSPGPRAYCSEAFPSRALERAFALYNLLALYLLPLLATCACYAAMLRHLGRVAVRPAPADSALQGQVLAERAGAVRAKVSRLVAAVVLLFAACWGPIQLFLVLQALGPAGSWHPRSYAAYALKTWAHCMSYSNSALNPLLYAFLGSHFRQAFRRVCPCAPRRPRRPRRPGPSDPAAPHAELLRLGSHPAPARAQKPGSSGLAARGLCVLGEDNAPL

`O=C(O)c1ccc([N+](=O)[O-])cc1`: the Potency entry in test [1], in [2], in test [3], in test [4], in test [5] and in test [6] was “inactive” each time. In addition, the Potency entry in test [7], in test [8], in [9], in test [10], in test [11] and in test [12] was “inactive” each time. For the same compound, the Potency result in test [13], in test [14], in test [15], in test [16], in test [17] and in test [18] was “inactive” in each case. For the same compound, in test [19], the Potency entry was “inactive”.

Take `CCC(COC(=O)CCS)(COC(=O)CCS)COC(=O)CCS`: the Potency result in test [1], in test [2], in test [3], in [4], in test [5] and in test [6] was “inactive” throughout. The Potency entry in [7], in test [8], in test [9], in [10], in test [11] and in test [12] was “inactive” in each case. The Potency result in test [14], in test [15], in test [20], in test [16] and in [19] was “inactive” in each case.

In the case of `CC(C)CNCC(C)C`, the Potency entry in test [1], in test [2], in test [3], in test [4], in [5] and in [6] was “inactive” throughout. The Potency entry in test [7], in [8], in test [9], in [10], in [11] and in test [12] was “inactive” in each case. The Potency result in test [13], in test [14], in [15], in test [20], in test [18] and in test [19] was “inactive” each time.

As to `CC(C)(C)S`, the Potency result in [1], in test [2], in test [3], in [4], in test [5] and in test [6] was “inactive” throughout. In addition, the Potency entry in test [7], in test [8], in test [9], in test [10], in test [11] and in test [12] was “inactive” in each case. Also, the Potency result in test [13], in [14], in test [15], in test [20], in test [16] and in test [18] was “inactive” each time. In addition, in test [19], the Potency result is “inactive”.

Regarding `CCC(CO)(CO)CO`, the Potency entry in test [1], in [2], in test [3], in test [4], in test [5] and in test [6] was “inactive” throughout. In addition, the Potency result in test [7], in [8], in test [9], in test [10], in [11] and in [13] was “inactive” each time. Moreover, the Potency entry in [14], in test [15], in [20], in [16], in test [18] and in [19] was “inactive” each time.

Consider `CC(=N\O)/C(C)=N/O`, for which the Potency entry in [1], in [2], in [3], in test [4], in test [5] and in test [6] was “inactive” in each case. Also, the Potency entry in test [7], in test [8], in [9], in [10], in test [11] and in test [13] was “inactive” throughout. Also, the Potency result in test [14], in test [15], in test [20], in [16], in test [17] and in [18] was “inactive” throughout. Moreover, the Potency entry in [19] is “inactive”.

On to `CN(C)c1ccc(C(=N)c2ccc(N(C)C)cc2)cc1`, for which the Potency in [1] was 24 µM (active) and 23.4 µM (active); in test [2] it was 60.4 µM (active) and 52.4 µM (active); in test [3], 29.7 µM (active). For the same compound, the Potency entry in [4], in test [5], in test [7], in test [9], in test [11] and in test [12] was “inactive” throughout. The Potency result in [20], in test [16], in test [17], in test [18] and in test [19] was “inactive” in each case.

For `O=C(O)c1ccccc1-n1cc(C(=O)O)c(=O)c2cc(Nc3c(F)cc(F)cc3Cl)c(Cl)cc21`, the Potency result in [1], in [2], in [3], in test [4], in [5] and in test [6] was “inactive” each time. The Potency entry in test [7], in test [8], in test [9], in test [10], in [11] and in test [12] was “inactive” throughout. For the same compound, the Potency result in test [13], in [14], in test [15], in test [20], in test [16] and in test [17] was “inactive” each time.
